# In publication PMC4336329 (PLoS ONE, 2015):
# Out of some 310,000 compounds screened, about 14,000 (4.5%) showed an effect of 50% or more. Effects have a minus sign here. The full list was thinned out, with strong results kept by preference.
# Molecular target: human ether-à-go-go-related gene (hERG) potassium channel (human, UniProt Q12809)
# Assay: primary screen, population patch clamp on CHO cells stably expressing hERG; higher = less effect of the substance
# 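Note: peak tail current of the secondary pulse compared with the same well before compound.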
# Chain of human ether-à-go-go-related gene (hERG) potassium channel (Q12809 whole entry, looked up): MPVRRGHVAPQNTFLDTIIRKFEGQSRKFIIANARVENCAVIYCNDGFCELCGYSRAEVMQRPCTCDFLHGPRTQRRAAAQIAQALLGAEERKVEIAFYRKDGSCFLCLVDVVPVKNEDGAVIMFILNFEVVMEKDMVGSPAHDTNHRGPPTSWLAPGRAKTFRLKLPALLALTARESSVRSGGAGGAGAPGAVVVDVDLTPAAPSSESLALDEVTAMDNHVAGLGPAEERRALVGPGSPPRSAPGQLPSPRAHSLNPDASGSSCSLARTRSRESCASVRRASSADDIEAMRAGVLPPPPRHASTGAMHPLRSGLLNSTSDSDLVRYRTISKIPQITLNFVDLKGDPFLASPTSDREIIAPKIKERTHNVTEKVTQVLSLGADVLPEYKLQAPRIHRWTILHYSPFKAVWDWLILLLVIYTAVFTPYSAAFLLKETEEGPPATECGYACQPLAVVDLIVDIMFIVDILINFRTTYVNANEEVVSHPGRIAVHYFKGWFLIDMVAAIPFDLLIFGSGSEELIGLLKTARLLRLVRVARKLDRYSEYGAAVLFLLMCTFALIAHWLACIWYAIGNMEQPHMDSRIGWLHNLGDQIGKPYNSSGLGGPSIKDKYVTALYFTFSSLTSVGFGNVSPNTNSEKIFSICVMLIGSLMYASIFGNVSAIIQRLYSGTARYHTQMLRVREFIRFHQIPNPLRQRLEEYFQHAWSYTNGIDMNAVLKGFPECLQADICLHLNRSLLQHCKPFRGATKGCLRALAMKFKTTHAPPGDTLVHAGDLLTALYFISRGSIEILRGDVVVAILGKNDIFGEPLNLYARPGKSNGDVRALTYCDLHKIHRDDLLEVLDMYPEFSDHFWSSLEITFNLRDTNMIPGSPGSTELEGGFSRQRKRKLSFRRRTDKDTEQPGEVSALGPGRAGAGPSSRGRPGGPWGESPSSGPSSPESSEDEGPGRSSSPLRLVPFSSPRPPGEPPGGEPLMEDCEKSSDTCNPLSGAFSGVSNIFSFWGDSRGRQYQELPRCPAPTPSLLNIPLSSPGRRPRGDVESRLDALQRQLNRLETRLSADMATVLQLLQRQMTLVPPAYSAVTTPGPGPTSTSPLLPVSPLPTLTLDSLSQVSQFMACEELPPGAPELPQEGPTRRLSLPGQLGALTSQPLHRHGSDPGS
row,Compound,"hERG current change (%, negative = inhibition) at 10uM [%]"
1,CCc1nc(SCC(=O)Nc2cc(OC)ccc2OC)c2c(C)c(C)sc2n1,3.63
2,CCN(CC(=O)NCc1ccc(F)cc1)C(=O)c1cc2ccccc2o1,-55.9
3,CCN1CCc2c(OCC(=O)N3CCCCC3)cccc2C1=O,5.33
4,O=C(/C=C/c1cccc(Cl)c1)NCCN1CCOCC1,-14.7
5,CCOc1ccc(NC(=O)NCCN2CCN(c3ccccc3F)CC2)cc1,-62.3
6,C[n+]1ccc(/C=N/Nc2nc(Cl)c(C#N)c(Cl)c2Cl)cc1.[Cl-],20.2
7,COc1ccc(CNC(=O)C(C)Sc2nc3ccccc3c(=O)n2CCCN2CCOCC2)cc1 (stereo not drawn),-84.9
8,COC(=O)c1ccccc1NC1=C/C(=N\S(=O)(=O)c2ccc(C(=O)O)cc2)c2ccccc2C1=O,-15.5
9,Cc1ccc(N2C(S)=C(C#N)C(=O)NC2c2cccs2)cc1 (stereo not drawn),15.2
10,CC(C)NC(=S)NNC(=O)C12CC3CC(CC(C3)C1)C2,-8.78
11,Cc1ccc(Cl)cc1NC(=O)CC1NCCNC1=O (stereo not drawn),13.6
12,COc1ccc(CN(Cc2cccnc2)C(=S)NCCc2ccccc2)cc1OC.O=C(O)C(=O)O,-50.5
13,Cc1sc2nc(CN3CCCC3)nc(Cl)c2c1C,-4.03
14,O=C(NCCN1CCOCC1)C1CCN(c2ncnc3c2sc2cccc(F)c23)CC1,-25.6
15,CN(C)S(=O)(=O)c1cccc(COC(=O)c2ccc(Cl)cc2O)c1,-7.36
16,Cc1ccc(NCC(=O)N/N=C/c2ccc(OC(=O)c3ccco3)cc2)cc1,1.76
17,O=C(NNC(=S)NC(=O)c1ccccc1)c1cccc([N+](=O)[O-])c1,22.8
18,O=C(COC(=O)CCC(=O)c1cccs1)NC1CCCCC1,1.55
19,CC1CCCN(CCOCCOc2ccccc2-c2ccccc2)C1.O=C(O)C(=O)O (stereo not drawn),-72.9
20,Cc1ccc(C(=O)NC(=S)Nc2ccc(N3CCN(C(=O)c4ccco4)CC3)cc2)cc1,17.1
21,CCOc1ccc(OCC)c(NC(=O)CN2CCN(CC(=O)NC(C)C)CC2)c1.Cl,9.43
22,COc1cc(C(=O)NCCCN2CCCC2=O)cc(Br)c1OCc1ccccc1,-50.7
23,COc1ccc2c(C)c(CC(=O)N3C[C@H]4C[C@@H](C3)c3cccc(=O)n3C4)c(=O)oc2c1OC,-1.03
24,COc1cc(C(=O)NCCCN2CCCC2=O)cc(OC)c1OC,-2.96
25,COC(=O)c1c(NC(C)=O)sc2c1CCN(Cc1ccccc1)C2.Cl,-9.29
26,CC12CCC(=O)N1C(C(=O)OCC(=O)Nc1cccc(Br)c1)CS2 (stereo not drawn),6.89

row,Compound,"hERG current change (%, negative = inhibition) at 10uM [%]"
1,COc1ccc(N(C)C(=O)c2cc3c(s2)-c2ccccc2S(=O)(=O)C3)cc1,-39.9
2,CCCCNC(=S)Nc1ccc2nc(N3CCN(CC)CC3)cc(C)c2c1,-44.6
3,COc1ccc(C2=NCC(=O)N(CC(=O)NCc3ccco3)c3sc4c(c32)CCCC4)cc1OC,-17.3
4,O=C(Nc1ccccc1N1CCN(C(=O)c2ccc(Cl)cc2)CC1)c1cccnc1,-73.2
5,Nc1ncnc2c1ncn2CCOc1ccccc1,5.18
6,COc1ccc(CNc2nc3ccccc3n2C)c(OC)c1,-25
7,O=C(Cc1ccccc1[N+](=O)[O-])N1CCN(c2ccccc2F)CC1,3.23
8,COc1ccc(CN2CCSCC2)cc1C,7.71
9,Cc1cc(Br)ccc1NC(=O)C(C)c1ccc([N+](=O)[O-])cc1 (stereo not drawn),-70.7
10,OCCC1CN(Cc2cnc(N3CCCC3)s2)CCN1Cc1ccccc1 (stereo not drawn),-0.21
11,Cc1cc(Br)ccc1NC(=O)CN(C)C(=O)COc1cccc2c1OC(C)(C)C2,-8.15
12,COc1ccc(CCNC(=O)c2cc(S(=O)(=O)N(C)C)ccc2N2CCCC2)cc1OC,5.99
13,CCOc1ccccc1NC(=O)C(Sc1ccccc1)c1ccccc1 (stereo not drawn),9.32
14,CCn1nnnc1SCC(=O)N1c2ccccc2CCc2ccccc21,2.92
15,Cc1ccc(Nc2cc(C)c3ccc(O)cc3n2)cc1C.Cl,-58.5
16,OCCCc1nc2ccccc2n1CCOc1ccccc1,-5.7
17,COc1cc(C(=O)NC2CCN(Cc3ccccc3)CC2)cc(Cl)c1OC,-44.3
18,Cc1ccc(CNC(=O)CCC2CCCN(C(=O)CCC(F)(F)F)C2)o1 (stereo not drawn),3.62
19,O=C(CNC1CCCC1)Nc1ccc(S(=O)(=O)N2CCCCC2)cc1,-0.797
20,CCOC(=O)N1CCN(C(=O)c2ccc3nc(-c4ccccc4)c(-c4ccccc4)nc3c2)CC1,-54.6
21,CCN1CCCC1CNC(=O)C(=O)Nc1ccccc1 (stereo not drawn),-9.35
22,Nc1ccc(-c2nc3ccc(N)cc3[nH]2)cc1,7.85
23,COc1ccc(-c2nc(C#N)c(NCCCN3CCOCC3)o2)cc1,-13
24,CCNc1nc(=S)nc(NC(C)C)[nH]1,29.6
25,N/C(=N\OC(=O)Cc1ccc([N+](=O)[O-])cc1)c1cccc(Br)c1,3.08
